In PubChem BioAssay:
For part of these data: Results with a measured potency or affinity are listed apart. Activity calls are given as the source filed them.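 How the source made its calls, unless noted: active means fluorescence ratio normalized to control raised more than 50% in primary screen plus both repeat runs; inactive means the rest.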

How the values were obtained:
[1] = test system: TRPC4 beta (transient receptor potential cation channel C4), mouse; assay: activators of mouse TRPC4 channel, confirmation, cell-based, Fluo4 calcium, HEK293 TRPC4beta/mu-opioid, duplicates, 10 µM (AID 2426); conditions: Fluo4 calcium fluorescence, at 10 µM; hits give high values;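 on activation: percent rise of integrated ratio over buffer wells lacking compound which define 0%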
[2] = test system: transient receptor potential cation channel C4 beta (TRPC4), mouse; assay: activators of mouse TRPC4 channel, confirmation, cell-based, second round, Fluo4, HEK293 TRPC4beta/mu-opioid, 1 µM (AID 2461;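 active means primary screen active and over 50% activation in each of two duplicate runs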); conditions: Fluo4 calcium fluorescence, at 1 µM; hits give high values
[3] = test system: TRPC4 (transient receptor potential cation channel C4 beta), mouse; assay: positive allosteric modulators of mouse TRPC4, confirmation, cell-based, second round, Fluo-4, HEK293 TRPC4beta/mu-opioid, 1 µM (AID 2554;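 active means primary screen hit whose fluorescence ratio, in both repeats, exceeds the weak agonist control mean by 3 SD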); conditions: DAMGO EC20, Fluo-4 calcium flux, at 1 µM; hits give high values
[4] = test system: TRPC4 beta (transient receptor potential cation channel C4), mouse; assay: positive allosteric modulators of mouse TRPC4, confirmation, cell-based, Fluo-4, HEK293 TRPC4beta/mu-opioid (AID 2555;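 active means primary screen hit whose calcium fluorescence ratio, in both repeats, exceeds the weak agonist control mean by 3 SD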); conditions: DAMGO EC20, Fluo-4 calcium flux, at 10 µM; hits give high values
[5] = molecular target: Short transient receptor potential channel 4 (Mus musculus) (UniProt Q9QUQ5); assay: inhibitors of mouse TRPC4 channel, confirmation, cell-based, Fluo4, HEK293 TRPC4beta/mu-opioid (AID 2636;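 active means calcium signal cut by more than 3 SD below the full-agonist control yet still positive, in both repeats and the earlier primary screen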); conditions: DAMGO, Fluo4 calcium flux, at 10 µM; hits give high values
[6] = molecular target: Short transient receptor potential channel 4 (Mus musculus) (UniProt Q9QUQ5); assay: inhibitors of mouse TRPC4 channel, confirmation, cell-based, second round, Fluo4, HEK293 TRPC4beta/mu-opioid, 1 µM (AID 2637;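 active means calcium signal ratio cut to more than 3 SD under the fully stimulated control mean yet still positive, in both repeats and the primary screen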;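 on inhibition: percent of integrated ratio relative to wells lacking test compound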); conditions: Fluo4 calcium flux, DAMGO, at 1 µM; hits give high values
[7] = molecular target: Short transient receptor potential channel 4 (Mus musculus) (UniProt Q9QUQ5); assay: mouse TRPC4 channel activators, dose response, cell-based, HEK293 TRPC4/mu-opioid, Fluo-4 calcium (AID 434937;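 active means primary screen activator hit with a dose response curve and TRPC4 channel activation at any tested dose; inactive means no activation, no dose response, or not a primary hit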)
[8] = molecular target: Short transient receptor potential channel 4 (Mus musculus) (UniProt Q9QUQ5); assay: TRPC4 positive allosteric modulators, dose response, cell-based, HEK293 TRPC4/mu-opioid, Fluo-4 calcium, EC20 DAMGO (AID 434941;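 active means earlier screen potentiator hit that boosts the TRPC4 ion channel at some dose, with a dose response; inactive means no potentiation, no dose response, or not a prior hit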;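 further: calcium entry triggered by an EC20 dose of DAMGO at the co-expressed mu-opioid receptor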)
[9] = molecular target: Short transient receptor potential channel 4 (Mus musculus) (UniProt Q9QUQ5); assay: mouse TRPC4 channel inhibitors, dose response, cell-based, HEK293 TRPC4/mu-opioid, Fluo-4 calcium (AID 434942;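 active means primary screen inhibitor hit that blocks the TRPC4 channel at some tested dose, yielding a dose curve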)
[10] = molecular target: Short transient receptor potential channel 6 (Mus musculus) (UniProt Q61143); assay: inhibition of mouse TRPC6 channel, confirmation, selectivity assay for TRPC4 inhibitor project, cell-based, HEK293, membrane potential dye, duplicate (AID 434948;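 active means active in primary screen and both duplicates, each dropping signal beyond three positive-control SD with fluorescence still positive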); conditions: HEK293 TRPC6, membrane potential dye fluorescence, at 10 µM, stimulated with maximal-effect acetylcholine; hits give high values
[11] = molecular target: Short transient receptor potential channel 6 (Mus musculus) (UniProt Q61143); assay: activation of mouse TRPC6 channel, confirmation, selectivity assay for TRPC4 activator project, cell-based, HEK293, membrane potential dye, duplicate (AID 434950;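 active means membrane potential signal rise above negative control mean plus 3 SD in both duplicates, also active in the earlier TRPC4 screen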); conditions: HEK293 TRPC6, membrane potential fluorescence, at 10 µM; hits give high values
[12] = molecular target: Short transient receptor potential channel 6 (Mus musculus) (UniProt Q61143); assay: TRPC6 potentiation by TRPC4 potentiator hits, confirmation, selectivity assay for TRPC4 potentiator project, HEK293 cells, membrane potential dye, duplicate (AID 434952;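 active means compound raising the membrane signal above positive-control mean plus 3 SD in both repeats, and a primary screen hit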); conditions: HEK293 TRPC6, membrane potential dye fluorescence, at 10 µM, maximal acetylcholine added after compound; hits give high values
[13] = molecular target: Short transient receptor potential channel 4 (Mus musculus) (UniProt Q9QUQ5); assay: calcium flux activators in TRPC4/5HT1a cells, counter-screen for TRPC4 activator project, cell-based, second counter screen, HEK293 TRPC4/5HT1a, Fluo-4 (AID 434977;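 active means calcium signal rise above buffer-control mean plus 5 SD in both duplicates, and also a hit in the primary screen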); conditions: Fluo-4 calcium flux, at 10 µM; hits give high values
[14] = calcium flux inhibitors in TRPC4/5HT1a cells, confirmation, counter-screen for TRPC4 inhibitor project, cell-based, second counter screen, HEK293 TRPC4/5HT1a, Fluo-4 (AID 434978;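 active means primary screen active whose calcium signal fell more than 3 SD beyond the full-serotonin control mean in both duplicate plates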;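 on outcome: serotonin given first at submaximal then at maximal dose after compound preincubation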); conditions: Fluo-4 calcium flux, at 10 µM, serotonin added to trigger calcium flux; hits give high values
[15] = test system: TRPC4 (mouse), co-expressed with 5HT1a in HEK293; assay: calcium flux potentiators in TRPC4/5HT1a cells, confirmation, counter-screen for TRPC4 potentiator project, cell-based, second counter screen, HEK293 TRPC4/5HT1a, Fluo-4 (AID 434979;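 active means signal rise over 3 SD above mean of control wells given weak agonist, in both repeats and first screen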); conditions: Fluo-4 calcium flux, at 10 µM, serotonin added at its EC20 dose; hits give high values
[16] = calcium flux activation in mu-opioid HEK293 cells, confirmation, counter-screen for TRPC4 activator project, cell-based, HEK293 mu-opioid receptor line (AID 449723;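 active means hit in primary screen, with calcium signal over 5 SD above buffer well mean in both duplicates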;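 further: counter screen cells carry the mu-opioid receptor alone and lack TRPC4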); conditions: Fluo-4 calcium fluorescence, at 10 µM; hits give high values
[17] = calcium flux enhancement in mu-opioid HEK293 cells, confirmation, counter-screen for TRPC4 allosteric potentiator project, cell-based, HEK293 mu-opioid receptor line (AID 449724;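 active means calcium signal rise more than 3 SD above the low-dose agonist control mean, in both duplicate plates and the primary screen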); conditions: Fluo-4 calcium flux, at 10 µM, compound added before EC20 DAMGO stimulus; hits give high values

Sequence of Short transient receptor potential channel 6 (Mus musculus) (Q61143 whole entry, looked up): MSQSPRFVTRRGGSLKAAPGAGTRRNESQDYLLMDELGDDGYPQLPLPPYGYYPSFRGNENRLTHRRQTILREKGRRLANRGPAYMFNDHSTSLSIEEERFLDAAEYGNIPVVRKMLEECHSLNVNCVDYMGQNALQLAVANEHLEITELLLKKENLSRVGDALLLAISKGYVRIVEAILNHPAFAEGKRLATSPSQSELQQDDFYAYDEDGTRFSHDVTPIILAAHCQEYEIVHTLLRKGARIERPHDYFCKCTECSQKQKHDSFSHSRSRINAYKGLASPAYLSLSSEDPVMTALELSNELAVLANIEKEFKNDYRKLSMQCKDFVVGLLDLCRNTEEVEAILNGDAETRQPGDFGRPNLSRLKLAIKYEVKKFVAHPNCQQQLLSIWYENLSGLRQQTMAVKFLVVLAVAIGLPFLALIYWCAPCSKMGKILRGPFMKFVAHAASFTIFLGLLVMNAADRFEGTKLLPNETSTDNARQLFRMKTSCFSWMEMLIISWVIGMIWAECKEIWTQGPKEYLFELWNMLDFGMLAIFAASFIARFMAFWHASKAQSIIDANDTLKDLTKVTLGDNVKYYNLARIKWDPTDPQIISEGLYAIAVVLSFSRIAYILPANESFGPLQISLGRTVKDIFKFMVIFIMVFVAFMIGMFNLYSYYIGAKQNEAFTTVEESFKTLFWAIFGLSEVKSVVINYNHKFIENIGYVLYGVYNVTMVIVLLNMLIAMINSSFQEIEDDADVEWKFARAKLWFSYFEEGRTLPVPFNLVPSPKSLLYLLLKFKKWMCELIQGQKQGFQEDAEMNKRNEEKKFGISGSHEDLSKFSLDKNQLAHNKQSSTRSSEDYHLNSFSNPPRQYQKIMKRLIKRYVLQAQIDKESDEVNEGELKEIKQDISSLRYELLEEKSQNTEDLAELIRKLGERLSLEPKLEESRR
Sequence of Short transient receptor potential channel 4 (Mus musculus) (Q9QUQ5 whole entry, looked up): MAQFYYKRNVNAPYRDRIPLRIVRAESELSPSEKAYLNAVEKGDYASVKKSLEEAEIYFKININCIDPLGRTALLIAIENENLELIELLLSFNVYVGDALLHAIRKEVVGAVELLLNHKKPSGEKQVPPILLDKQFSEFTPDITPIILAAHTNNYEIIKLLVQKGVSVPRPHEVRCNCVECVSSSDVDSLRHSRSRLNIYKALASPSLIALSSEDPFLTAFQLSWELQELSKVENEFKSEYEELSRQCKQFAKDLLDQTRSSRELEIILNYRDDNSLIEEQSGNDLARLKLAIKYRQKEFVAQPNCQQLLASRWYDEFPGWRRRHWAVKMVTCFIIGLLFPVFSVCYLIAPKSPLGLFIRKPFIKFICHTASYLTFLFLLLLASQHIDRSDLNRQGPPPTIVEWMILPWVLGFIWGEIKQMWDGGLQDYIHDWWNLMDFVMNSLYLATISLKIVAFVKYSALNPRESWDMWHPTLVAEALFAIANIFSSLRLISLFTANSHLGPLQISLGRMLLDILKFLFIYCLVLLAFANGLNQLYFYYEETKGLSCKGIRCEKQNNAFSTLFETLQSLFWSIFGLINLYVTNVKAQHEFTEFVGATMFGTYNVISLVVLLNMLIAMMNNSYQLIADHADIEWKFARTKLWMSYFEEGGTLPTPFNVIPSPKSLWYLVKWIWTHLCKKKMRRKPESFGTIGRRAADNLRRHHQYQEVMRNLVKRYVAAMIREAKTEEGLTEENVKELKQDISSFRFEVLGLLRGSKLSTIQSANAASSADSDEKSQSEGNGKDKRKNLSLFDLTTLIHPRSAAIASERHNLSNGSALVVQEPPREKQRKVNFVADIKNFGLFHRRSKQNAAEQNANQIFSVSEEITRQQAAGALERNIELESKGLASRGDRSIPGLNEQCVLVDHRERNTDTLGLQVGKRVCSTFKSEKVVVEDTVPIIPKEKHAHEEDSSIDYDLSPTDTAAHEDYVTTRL

CC[n+]1c(/C=C/c2ccc(OC(C)=O)c(OC)c2)ccc2ccccc21
inactive: outcome [1] | outcome [2] | outcome [3] | outcome [4] | outcome [5] | outcome [6] | outcome [7] | outcome [8] | outcome [9] | outcome [10] | outcome [11] | outcome [12] | outcome [13] | outcome [14] | outcome [15] | outcome [16] | outcome [17]

Cn1c(=O)c2c(nc(SCCN3CCCCC3)n2Cc2ccccc2)n(C)c1=O
inactive: outcome [1] | outcome [2] | outcome [3] | outcome [5] | outcome [6] | outcome [7] | outcome [8] | outcome [9] | outcome [10] | outcome [11] | outcome [12] | outcome [13] | outcome [14] | outcome [16] | outcome [17]
active: potentiation [4] 36% | potentiation [15] 50.5%

CSc1ccc2nnc(-c3cccc(F)c3)n2n1
inactive: outcome [1] | outcome [2] | outcome [3] | outcome [5] | outcome [6] | outcome [7] | outcome [8] | outcome [9] | outcome [10] | outcome [11] | outcome [12] | outcome [13] | outcome [14] | outcome [16] | outcome [17]
active: potentiation [4] 43% | potentiation [15] 26.8%

CCCN1CCN(C(=S)NCc2ccc(Cl)cc2)CC1
inactive: outcome [1] | outcome [2] | outcome [3] | outcome [5] | outcome [6] | outcome [7] | outcome [8] | outcome [9] | outcome [10] | outcome [11] | outcome [12] | outcome [13] | outcome [14] | outcome [16] | outcome [17]
active: potentiation [4] 8% | potentiation [15] 19.3%

Cc1cc(C(=O)CN2C(=O)C(=O)N(CC(C)C)C2=O)c(C)n1-c1ccccc1F
inactive: outcome [1] | outcome [2] | outcome [3] | outcome [4] | outcome [5] | outcome [6] | outcome [7] | outcome [8] | outcome [9] | outcome [10] | outcome [11] | outcome [12] | outcome [13] | outcome [14] | outcome [16] | outcome [17]
active: potentiation [15] 35.1%

N=C(N)SCc1cn2ccccc2n1
active: potentiation [15] 8.53%
inactive: outcome [1] | outcome [2] | outcome [3] | outcome [4] | outcome [5] | outcome [6] | outcome [7] | outcome [8] | outcome [9] | outcome [10] | outcome [11] | outcome [12] | outcome [13] | outcome [14] | outcome [16] | outcome [17]

COc1ccc(-n2cc(CNCc3cccnc3)c(-c3cccc(F)c3)n2)cc1
active: activation [1] 84%
inactive: outcome [2] | outcome [3] | outcome [4] | outcome [5] | outcome [6] | outcome [7] | outcome [8] | outcome [9] | outcome [10] | outcome [11] | outcome [12] | outcome [13] | outcome [14] | outcome [15] | outcome [16] | outcome [17]

CCNc1nc(NC(C)(C)C)nc(N2CCCC2)n1
inactive: outcome [1] | outcome [2] | outcome [3] | outcome [4] | outcome [6] | outcome [7] | outcome [8] | outcome [9] | outcome [10] | outcome [11] | outcome [12] | outcome [13] | outcome [15] | outcome [16] | outcome [17]
active: inhibition [5] 77% | inhibition [14] 41.2%

COc1ccccc1OCC(=O)Nc1ccc(Cl)cc1
inactive: outcome [1] | outcome [2] | outcome [3] | outcome [4] | outcome [7] | outcome [8] | outcome [9] | outcome [10] | outcome [11] | outcome [12] | outcome [13] | outcome [14] | outcome [15] | outcome [16] | outcome [17]
active: inhibition [5] 52% | inhibition [6] 41%

CCCCCCc1cc2cc(-c3nnc(-c4cc(OC)c(OC)c(OC)c4)o3)c(=O)oc2cc1O
inactive: outcome [1] | outcome [2] | outcome [3] | outcome [5] | outcome [6] | outcome [7] | outcome [8] | outcome [9] | outcome [10] | outcome [11] | outcome [12] | outcome [13] | outcome [14] | outcome [16]
active: potentiation [4] 37% | potentiation [15] 16.1% | activation [17] 4130%

O=C(c1ccncc1)N1c2ccccc2Sc2ccccc21
inactive: outcome [1] | outcome [2] | outcome [3] | outcome [4] | outcome [5] | outcome [6] | outcome [7] | outcome [8] | outcome [9] | outcome [10] | outcome [11] | outcome [12] | outcome [13] | outcome [14] | outcome [15] | outcome [16] | outcome [17]

CN(CCNS(=O)(=O)c1ccc2c(c1)oc(=O)n2C)Cc1ccccc1
inactive: outcome [1] | outcome [2] | outcome [3] | outcome [5] | outcome [6] | outcome [7] | outcome [8] | outcome [9] | outcome [10] | outcome [11] | outcome [12] | outcome [13] | outcome [14] | outcome [16] | outcome [17]
active: potentiation [4] 8% | potentiation [15] 13.7%

CC(C)n1c(SCC(=O)N2c3ccccc3Sc3ccccc32)nc2c1c(=O)n(C)c(=O)n2C
active: potentiation [15] 50.7%
inactive: outcome [1] | outcome [2] | outcome [3] | outcome [4] | outcome [5] | outcome [6] | outcome [7] | outcome [8] | outcome [9] | outcome [10] | outcome [11] | outcome [12] | outcome [13] | outcome [14] | outcome [16] | outcome [17]

C=CCNC(=O)C(=O)NCC1CCCN1S(=O)(=O)c1cccs1 (stereo not given)
inactive: outcome [1] | outcome [2] | outcome [3] | outcome [4] | outcome [5] | outcome [6] | outcome [7] | outcome [8] | outcome [9] | outcome [10] | outcome [11] | outcome [12] | outcome [13] | outcome [14] | outcome [16] | outcome [17]
active: potentiation [15] 11.2%

CC1CCc2c(C(=O)N3CCN(S(=O)(=O)c4cccs4)CC3)csc2C1 (stereo not given)
active: potentiation [4] 22%
inactive: outcome [1] | outcome [2] | outcome [3] | outcome [5] | outcome [6] | outcome [7] | outcome [8] | outcome [9] | outcome [10] | outcome [11] | outcome [12] | outcome [13] | outcome [14] | outcome [15] | outcome [16] | outcome [17]
